# This is part of a sample that, as a whole, favours compounds with a hit. Of some 83,000 tested, about 20% had one in any assay.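 Assay: single dose, 48 h. Readout: percent growth (0 = no net growth; negative = cell death). Active: <10.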 Unmarked numbers belong to inactive results. Activity calls are given as the source filed them.
# Test system: HL-60(TB) leukemia
# Assay: NCI-60 one-dose screen, 48 h (100 = growth as untreated, 0 = no growth, -100 = all killed)
# Settings: 10 µM unless noted
row,Compound,growth
1,COc1cc(/C=C/C(=O)N2CCN(C(=O)/C=C/c3cc(OC)c(OC)c(OC)c3)CC2)cc(OC)c1OC,91.7%
2,Clc1ccc(-c2cn(-c3ccccc3)c(-c3ccccc3)n2)c(Cl)c1,52.1%
3,Clc1ccc2c(NCCNc3nc(N4CCOCC4)nc4ccccc34)ccnc2c1,-65.4% (active)
4,COc1cc(NCC(O)CN(CC(C)C)CC(C)C)c2ncccc2c1 (stereo not given),62.7%
5,COC(=O)[C@H](Cc1cn(C)cn1)NC(=O)[C@@H](NC(=O)Nc1cc(C(F)(F)F)cc(C(F)(F)F)c1)C(C)(C)C,-56.2% [100 µM] (active)
6,COc1cc2c(cc1NC(=O)C(F)(F)F)-c1ccc(NC(=O)C(F)(F)F)cc1C2,99.3%
7,O=C(Nc1cccc(Br)c1)Oc1ccc(Cl)c2cccnc12,3.1% [100 µM] (active)
8,CCn1c(Cc2ccccc2Nc2c(Cl)cccc2Cl)nnc1SCC(=O)Nc1cccc(OC)c1,53.6%
9,NCCCNc1nc2ccccc2c2c(=O)c3cc(Cl)ccc3sc12,-56.8% (active)
10,CCN(CC)CCC(=O)Nc1cccc2c1C(=O)c1c(c(O)c3ccccc3c1O)C2=O,27.8%
11,CCN1CCN(CC(=O)Nc2ccc(-c3cn4c(n3)sc3cc(Oc5ccnc(C(=O)NC)c5)ccc34)cc2)CC1,-35.4% (active)
12,CNC(=O)c1cc(Oc2ccc(NC(=O)Nc3cc(C(C)(C)C)nn3-c3ccc4ncccc4c3)c(F)c2)ccn1,-43.2% (active)
13,O=C(N=c1n(-c2ccccc2)nc2n1CCN2C1=NCCN1)c1ccc(Cl)cc1,95.8%
14,CCCCc1n(Cc2ccc3ccccc3n2)cc[n+]1Cc1ccc2ccccc2n1,-44.7% (active)
15,CN(C)CCOc1ccccc1NC1=C(Cl)C(=O)C(Nc2ccccc2OCCN(C)C)=C(Cl)C1=O,-18.9% (active)
16,O=S(=O)(O)CCl,94.7%
17,Nc1nc2c(c3cnccc13)C(c1cccc(Cl)c1)Cc1cnccc1-2 (stereo not given),4.89% (active)
18,Cl.[Pt].[c-]1ccccc1-c1ccccn1.c1ccc(P(c2ccccc2)C([PH+](c2ccccc2)c2ccccc2)[PH+](c2ccccc2)c2ccccc2)cc1,7.19% (active)
19,ON=C(C1CCCCC1)C1CCCCC1,96.7%
20,C=C1C(=O)O[C@H]2[C@H]1CC/C(COC(=O)NCc1ccc(OC)c(OC)c1)=C\CC[C@@]1(C)O[C@@H]21,35.8%

row,Compound,growth
1,CON1CCC[C@]2(C)[C@H]3CC[C@@H]4[C@H]5[C@@H](O)C(C)(C)CC[C@]5(CO)CC[C@@]4(C)[C@]3(C)CC[C@H]2C1(C)C,91.5%
2,COc1ccc(-n2cnc3c(sc4ncc(Cl)cc43)c2=O)cc1,90.1%
3,Cc1cccc2nc3c(n12)C(=O)C(=O)c1ccccc1-3,77.4%
4,CN(C)CCn1c2ccc(Br)cc2c2nc3ccccc3nc21,26.2%
5,CCCSc1nc(N)nc2nc[nH]c12,74.6%
6,COc1cc(-c2[nH]ncc2Nc2ccc(Cl)cc2)cc(OC)c1OC,42.3%
7,COc1ccc(C2=NN(C=O)C(c3ccc(Oc4nc5c(c(=O)n(C)c(=O)n5C)n4C)c(OC)c3)C2)cc1 (stereo not given),90.3%
8,COc1ccccc1-[n+]1cc(-c2ccc(-c3ccccc3)cc2)n2c1CCCCC2,-27.7% (active)
9,COc1ccc2nc3cc(Cl)ccc3c(NCCCNCCC(C)O)c2c1 (stereo not given),-38.1% (active)
10,O=C(Nc1ccc(N=Cc2ccccc2O)cc1)NC1C=c2ccccc2=CC1 (stereo not given),79.4%
11,COc1ccc(/C=C2\N=C(c3ccccc3)N(C(=O)c3ccccc3O)NC2=O)cc1,-10.5% (active)
12,COc1ccc(/C=C\c2cc(OC)c(OC)c(OC)c2)cc1OC(=O)c1cccc(Cn2cc(CCOC(=O)c3cccc(Cn4nnc5c4C(=O)c4ccccc4C5=O)c3)nn2)c1,-21.9% (active)
13,CC(O)CCNC(c1ccccc1)C(O)c1ccccc1 (stereo not given),102%
14,Cc1c(CN)cc(-c2ccc(Cl)cc2)n1-c1ccccc1,86.9%
15,CC(=O)N(O)c1ccc(/C=C/c2ccccc2)cc1,23.4%
16,COc1nc2c(c(=O)n1C)N=C1c3ccccc3C(=O)C1C(c1ccccc1)N2 (stereo not given),112%
17,CCOC(=O)C1OC1c1ccccc1 (stereo not given),97%
18,COc1ccc(C2C=C(c3ccc(Cl)cc3)N=C3SC=C(C)N32)c(Br)c1 (stereo not given),7.64% (active)
19,COC(=O)C1C(O)C(C)C(O)C(C)C=C(C)C2=C3C(=C(C)C(=O)c4c(O)c(c(C)c(OC(C)=O)c43)NC(=O)C(C)=C/C=C\C(C)C(O)C(C)C1O)OCO2 (stereo not given),141%
20,CCN(CCC#N)c1ccccc1,98.1%

# — PubChem BioAssay (NCI)
